Structures can show the parent of a compound that is named as a salt. ± gives the standard deviation of the averaged measurements.
Legend:
Assay in all cases: growth (OD600 after 10 h); higher = more growth (less inhibition)
[1] = test system: E. coli TESEC Alr+ wild-type control; settings: compound 0.1 mM; raw OD600 reference: median of DMSO wells 0.241, cell-free background 0.041
Experimental: (§1)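 TESEC Mtb Alr E. coli, or the Alr+ wild-type control, in 384-well plates with Prestwick library compounds at 0.1 mM and 1% DMSO, across arabinose induction levels of 1E3 to 1E7 nM. Growth is read as OD600 after 10 h at 37 °C in triplicate biological replicates.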

[2] = test system: E. coli TESEC Mtb Alr; settings: compound 0.1 mM
Experimental: as §1

[3] = test system: E. coli TESEC Mtb Asd; settings: compound 0.1 mM
Experimental: (§2)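 TESEC E. coli strains in which the native enzyme is deleted and replaced by arabinose-inducible Mtb Asd, DapB, CysH or TrpD, each grown in its selective medium. Strains were screened against the Prestwick library at 0.1 mM and 1% DMSO in 384-well format at low and high arabinose induction. Growth is read as OD600 after 10 h in triplicate.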

[4] = test system: E. coli TESEC Mtb DapB; settings: compound 0.1 mM
Experimental: as §2

[5] = test system: E. coli TESEC Alr+ wild-type control; settings: compound 0.1 mM; raw OD600 reference: median of DMSO wells 0.49, cell-free background 0.052
Experimental: (§3)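 TESEC Mtb Alr E. coli (ΔaraC ΔtolC ΔentC Δalr ΔdadX, arabinose-inducible Mtb Alr) or the Alr+ wild-type control strain, grown in defined M9-fructose medium without D-alanine in 96-well plates with Prestwick library compounds at 0.1 mM and 1% DMSO. Low Alr induction is 0.1 µM arabinose and high induction is 10 mM arabinose.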

[6] = test system: E. coli TESEC Mtb Alr; settings: compound 0.1 mM; remark: listed apart in the source
Experimental: as §3

[7] = arabinose 1000 nM, raw OD600 reference: median of DMSO wells 0.294, cell-free background 0.041
[8] = arabinose 10000 nM, raw OD600 reference: median of DMSO wells 0.264, cell-free background 0.041
[9] = arabinose 100000 nM, raw OD600 reference: median of DMSO wells 0.201, cell-free background 0.041
[10] = arabinose 1000000 nM, raw OD600 reference: median of DMSO wells 0.193, cell-free background 0.041
[11] = arabinose 10000000 nM, raw OD600 reference: median of DMSO wells 0.146, cell-free background 0.041
[12] = arabinose induction (level): High, raw OD600 reference: median of DMSO wells 0.331, cell-free background 0.041
[13] = arabinose induction (level): Low, raw OD600 reference: median of DMSO wells 0.417, cell-free background 0.041
[14] = arabinose induction (level): High, raw OD600 reference: median of DMSO wells […], cell-free background 0.041
[15] = arabinose induction (level): Low, raw OD600 reference: median of DMSO wells 0.227, cell-free background 0.041
[16] = arabinose 100 nM, raw OD600 reference: median of DMSO wells 0.413, cell-free background 0.052
[17] = arabinose 10000000 nM, raw OD600 reference: median of DMSO wells […], cell-free background 0.052

## CC[N+](C)(CC)CCOC(=O)C1c2ccccc2Oc2ccccc21 [Methantheline bromide]
[1]
  growth: 0.192 ± 0.0029
[2]; [7]
  growth: 0.269 ± 0.011
[2]; [8]
  growth: 0.287 ± 0.0031
[2]; [9]
  growth: 0.18 ± 0.015
[2]; [10]
  growth: 0.193 ± 0.025
[2]; [11]
  growth: 0.135 ± 0.007
[3]; [12]
  growth: 0.223 ± 0.043
[3]; [13]
  growth: 0.344 ± 0.044
[4]; [14]
  growth: 0.173 ± 0.018
[4]; [15]
  growth: 0.222 ± 0.018
[5]
  growth: 0.592 ± 0.017
[6]; [16]
  growth: 0.4172 ± 0.0035
[6]; [17]
  growth: 0.336 ± 0.013

## CC[N+](CC)(CC)CCC(O)(c1ccccc1)C1CCCCC1 (stereo unspecified) [Tridihexethyl chloride]
[1]
  growth: 0.2104 ± 0.0021
[2]; [7]
  growth: 0.298 ± 0.015
[2]; [8]
  growth: 0.2775 ± 0.0026
[2]; [9]
  growth: 0.199 ± 0.019
[2]; [10]
  growth: 0.185 ± 0.015
[2]; [11]
  growth: 0.144 ± 0.0075
[3]; [12]
  growth: 0.349 ± 0.028
[3]; [13]
  growth: 0.369 ± 0.085
[4]; [14]
  growth: 0.207 ± 0.026
[4]; [15]
  growth: 0.233 ± 0.037
[5]
  growth: 0.437 ± 0.045
[6]; [16]
  growth: 0.417 ± 0.0044
[6]; [17]
  growth: 0.335 ± 0.018

## CCN1CCC[C@H]1CNC(=O)c1c(OC)ccc(Br)c1OC [Remoxipride Hydrochloride]
[1]
  growth: 0.256 ± 0.007
[2]; [7]
  growth: 0.304 ± 0.016
[2]; [8]
  growth: 0.259 ± 0.004
[2]; [9]
  growth: 0.192 ± 0.0085
[2]; [10]
  growth: 0.184 ± 0.0027
[2]; [11]
  growth: 0.136 ± 0.0041
[3]; [12]
  growth: 0.288 ± 0.032
[3]; [13]
  growth: 0.445 ± 0.015
[4]; [14]
  growth: 0.195 ± 0.0092
[4]; [15]
  growth: 0.218 ± 0.039
[5]
  growth: 0.588 ± 0.039
[6]; [16]
  growth: 0.416 ± 0.017
[6]; [17]
  growth: 0.338 ± 0.039

## CCCCCCNC(=O)n1cc(F)c(=O)[nH]c1=O [Carmofur]
[1]
  growth: 0.1489 ± 0.00094
[2]; [7]
  growth: 0.215 ± 0.024
[2]; [8]
  growth: 0.176 ± 0.017
[2]; [9]
  growth: 0.108 ± 0.0064
[2]; [10]
  growth: 0.0803 ± 0.0054
[2]; [11]
  growth: 0.112 ± 0.0029
[3]; [12]
  growth: 0.235 ± 0.029
[3]; [13]
  growth: 0.359 ± 0.026
[4]; [14]
  growth: 0.179 ± 0.01
[4]; [15]
  growth: 0.201 ± 0.018
[5]
  growth: 0.508 ± 0.04
[6]; [16]
  growth: 0.349 ± 0.056
[6]; [17]
  growth: 0.134 ± 0.014

## CN1CCN(C(c2ccccc2)c2ccccc2)CC1 [Cyclizine hydrochloride]
[1]
  growth: 0.216 ± 0.0082
[2]; [7]
  growth: 0.278 ± 0.011
[2]; [8]
  growth: 0.256 ± 0.0077
[2]; [9]
  growth: 0.188 ± 0.025
[2]; [10]
  growth: 0.142 ± 0.013
[2]; [11]
  growth: 0.142 ± 0.0021
[3]; [12]
  growth: 0.173 ± 0.0089
[3]; [13]
  growth: 0.31 ± 0.039
[4]; [14]
  growth: 0.168 ± 0.0017
[4]; [15]
  growth: 0.196 ± 0.0017
[5]
  growth: 0.602 ± 0.088
[6]; [16]
  growth: 0.41 ± 0.011
[6]; [17]
  growth: 0.325 ± 0.0044

## CSc1ccc2c(c1)N(CCC1CCCCN1C)c1ccccc1S2 (stereo unspecified) [Thioridazine hydrochloride]
[1]
  growth: 0.04013 ± 0.00015
[2]; [7]
  growth: 0.0427 ± 0.0046
[2]; [8]
  growth: 0.0393 ± 0.00064
[2]; [9]
  growth: 0.04037 ± 0.00031
[2]; [10]
  growth: 0.03907 ± 0.00012
[2]; [11]
  growth: 0.04007 ± 5.8e-05
[3]; [12]
  growth: 0.0505 ± 0.0013
[3]; [13]
  growth: 0.0523 ± 0.0022
[4]; [14]
  growth: 0.04803 ± 0.00029
[4]; [15]
  growth: 0.0782 ± 0.052
[5]
  growth: 0.0484 ± 0.00036
[6]; [16]
  growth: 0.178 ± 0.21
[6]; [17]
  growth: 0.05103 ± 0.00015

## c1cnc(N2CCN(Cc3ccc4c(c3)OCO4)CC2)nc1 [Piribedil hydrochloride]
[1]
  growth: 0.2234 ± 0.0017
[2]; [7]
  growth: 0.273 ± 0.0036
[2]; [8]
  growth: 0.256 ± 0.0059
[2]; [9]
  growth: 0.179 ± 0.01
[2]; [10]
  growth: 0.166 ± 0.0044
[2]; [11]
  growth: 0.14 ± 0.0043
[3]; [12]
  growth: 0.218 ± 0.013
[3]; [13]
  growth: 0.399 ± 0.027
[4]; [14]
  growth: 0.178 ± 0.01
[4]; [15]
  growth: 0.202 ± 0.013
[5]
  growth: 0.512 ± 0.077
[6]; [16]
  growth: 0.398 ± 0.014
[6]; [17]
  growth: 0.366 ± 0.01

From the supplement of paper PMC9262897, “Low-cost anti-mycobacterial drug discovery using engineered E. coli” (Nature Communications, 2022)
